According to article PMC7862700, “An all-to-all approach to the identification of sequence-specific readers for epigenetic DNA modifications on cytosine”:

Tests used:
Experiment in all cases: DAPPL (digital affinity profiling via proximity ligation, sequencing); 10 mM Tris-HCl pH 7.5, 50 mM NaCl, 1 mM DTT, 4% glycerol, room temperature, 30 min; GST-TFs on glutathione beads, 16-mer random dsDNA library, 0.1% formaldehyde crosslink after washing; high values mean tight binding
Conditions in all cases: protein: recombinant; tags: N-terminal GST; dsDNA, one strand shown
ERF = biological target: T1, ERF (Homo sapiens, UniProt P50548 1-548)
T1 sequence: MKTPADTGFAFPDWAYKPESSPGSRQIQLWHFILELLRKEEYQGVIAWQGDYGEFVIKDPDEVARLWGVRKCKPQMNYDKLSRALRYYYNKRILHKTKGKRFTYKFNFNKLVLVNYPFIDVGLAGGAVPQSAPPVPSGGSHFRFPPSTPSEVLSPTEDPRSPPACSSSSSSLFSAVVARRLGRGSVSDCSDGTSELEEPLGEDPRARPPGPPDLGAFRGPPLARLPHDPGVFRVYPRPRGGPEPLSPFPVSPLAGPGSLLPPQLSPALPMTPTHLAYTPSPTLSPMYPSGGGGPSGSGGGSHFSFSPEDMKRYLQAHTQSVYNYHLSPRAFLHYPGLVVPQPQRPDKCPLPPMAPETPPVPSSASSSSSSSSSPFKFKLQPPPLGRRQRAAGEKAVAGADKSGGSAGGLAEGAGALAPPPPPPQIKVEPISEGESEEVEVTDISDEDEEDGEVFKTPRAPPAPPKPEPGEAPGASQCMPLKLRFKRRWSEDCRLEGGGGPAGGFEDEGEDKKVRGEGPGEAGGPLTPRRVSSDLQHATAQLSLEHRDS
Method in brief: (§1)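 Pools of DNA-barcoded human transcription factors, expressed in yeast as GST fusions on glutathione beads and combined with a tag-only sample, were incubated with 200 nmole of a 16-mer random double-stranded DNA library. Incubation took 30 min at room temperature in Tris/NaCl/DTT/glycerol buffer and was followed by washing, 0.1% formaldehyde crosslinking, proximity ligation (BsaI/T4 ligase, 1 h, 37 °C), PCR amplification and sequencing on an Illumina NextSeq500. Binding signal is the ratio of a hexamer's read frequency for a factor to its frequency for the tag-only sample.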

ETV3L = biological target: T2, ETV3L (Homo sapiens, UniProt Q6ZN32 1-361)
T2 sequence: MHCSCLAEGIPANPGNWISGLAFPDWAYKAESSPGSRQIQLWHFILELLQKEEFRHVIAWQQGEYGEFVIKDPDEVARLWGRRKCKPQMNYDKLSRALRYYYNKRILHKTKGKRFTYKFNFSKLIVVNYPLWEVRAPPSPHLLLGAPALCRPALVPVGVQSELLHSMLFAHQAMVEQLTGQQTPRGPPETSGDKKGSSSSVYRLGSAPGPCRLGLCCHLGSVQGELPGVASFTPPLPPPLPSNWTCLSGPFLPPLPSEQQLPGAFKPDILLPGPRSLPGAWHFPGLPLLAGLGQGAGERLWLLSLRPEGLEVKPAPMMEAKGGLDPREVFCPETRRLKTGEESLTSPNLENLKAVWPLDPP
Method in brief: as §1

ETS2 = biological target: T3, ETS2 (Homo sapiens, UniProt P15036 1-469)
T3 sequence: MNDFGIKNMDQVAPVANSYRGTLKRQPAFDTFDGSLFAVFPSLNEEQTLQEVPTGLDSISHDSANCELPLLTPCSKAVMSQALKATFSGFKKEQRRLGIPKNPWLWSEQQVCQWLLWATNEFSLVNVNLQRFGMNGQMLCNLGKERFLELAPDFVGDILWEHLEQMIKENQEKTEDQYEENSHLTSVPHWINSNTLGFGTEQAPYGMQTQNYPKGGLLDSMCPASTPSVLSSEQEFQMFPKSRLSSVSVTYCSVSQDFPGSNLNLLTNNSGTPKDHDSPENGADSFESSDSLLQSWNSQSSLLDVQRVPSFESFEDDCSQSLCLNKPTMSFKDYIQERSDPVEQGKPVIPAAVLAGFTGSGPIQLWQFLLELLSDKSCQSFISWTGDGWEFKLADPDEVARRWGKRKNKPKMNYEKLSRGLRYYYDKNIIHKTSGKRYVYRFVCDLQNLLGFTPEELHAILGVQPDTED
Method in brief: as §1

SPDEF = biological target: T4, SPDEF (Homo sapiens, UniProt O95238 1-335)
T4 sequence: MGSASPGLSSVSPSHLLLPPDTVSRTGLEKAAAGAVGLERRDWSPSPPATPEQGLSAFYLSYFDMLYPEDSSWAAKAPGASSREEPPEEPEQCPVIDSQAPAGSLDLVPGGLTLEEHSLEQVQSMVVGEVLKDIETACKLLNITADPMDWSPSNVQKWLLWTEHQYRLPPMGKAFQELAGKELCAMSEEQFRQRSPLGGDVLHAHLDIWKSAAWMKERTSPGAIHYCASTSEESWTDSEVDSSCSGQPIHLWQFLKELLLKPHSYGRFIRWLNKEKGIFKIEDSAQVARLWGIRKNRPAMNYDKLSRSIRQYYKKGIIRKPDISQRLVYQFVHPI
Method in brief: as §1

ETV7 = biological target: T5, ETV7 (Homo sapiens, UniProt Q9Y603 1-341)
T5 sequence: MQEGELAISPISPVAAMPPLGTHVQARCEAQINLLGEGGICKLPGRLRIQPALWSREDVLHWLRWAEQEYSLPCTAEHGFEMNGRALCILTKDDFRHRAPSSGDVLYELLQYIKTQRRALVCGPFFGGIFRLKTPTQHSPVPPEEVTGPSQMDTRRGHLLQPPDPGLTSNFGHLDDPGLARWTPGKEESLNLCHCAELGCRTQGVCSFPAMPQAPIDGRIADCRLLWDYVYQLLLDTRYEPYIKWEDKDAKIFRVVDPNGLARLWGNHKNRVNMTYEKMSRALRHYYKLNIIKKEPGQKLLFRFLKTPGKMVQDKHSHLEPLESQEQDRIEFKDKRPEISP
Method in brief: as §1

ELF5 = biological target: T6, ELF5 (Homo sapiens, UniProt Q9UKW6-2 1-255)
T6 sequence: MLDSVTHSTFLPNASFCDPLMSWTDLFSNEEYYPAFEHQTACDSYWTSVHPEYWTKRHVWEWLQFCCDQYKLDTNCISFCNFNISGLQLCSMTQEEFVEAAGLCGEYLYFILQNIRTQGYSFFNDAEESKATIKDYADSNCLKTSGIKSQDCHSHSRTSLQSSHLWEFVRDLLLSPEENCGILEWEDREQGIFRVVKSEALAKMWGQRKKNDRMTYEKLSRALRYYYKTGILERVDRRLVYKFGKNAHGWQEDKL
Method in brief: as §1

ETV3 = biological target: T7, ETV3 (Homo sapiens, UniProt P41162-2 1-143)
T7 sequence: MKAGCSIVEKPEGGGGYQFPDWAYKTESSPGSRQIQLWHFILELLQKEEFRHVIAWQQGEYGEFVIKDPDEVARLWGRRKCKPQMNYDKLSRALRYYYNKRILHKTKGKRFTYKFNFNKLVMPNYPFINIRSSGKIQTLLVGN
Method in brief: as §1

ETV6 = ETV6 (Homo sapiens, UniProt P41212 1-452)
Chain of ETV6 (P41212 whole entry): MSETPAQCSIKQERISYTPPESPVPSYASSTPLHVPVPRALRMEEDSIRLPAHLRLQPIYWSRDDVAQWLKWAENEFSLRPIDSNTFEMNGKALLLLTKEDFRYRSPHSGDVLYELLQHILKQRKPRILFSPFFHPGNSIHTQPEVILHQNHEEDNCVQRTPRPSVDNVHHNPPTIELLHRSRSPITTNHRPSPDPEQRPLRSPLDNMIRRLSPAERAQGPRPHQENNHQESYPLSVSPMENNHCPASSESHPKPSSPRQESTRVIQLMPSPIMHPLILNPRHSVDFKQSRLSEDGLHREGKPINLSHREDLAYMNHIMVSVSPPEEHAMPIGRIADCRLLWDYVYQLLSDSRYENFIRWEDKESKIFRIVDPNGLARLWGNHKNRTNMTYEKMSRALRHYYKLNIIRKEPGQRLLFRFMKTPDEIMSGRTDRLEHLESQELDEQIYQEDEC
Method in brief: as §1

Row | Sequence | binding signal (ERF) | binding signal (ETV3L) | binding signal (ETS2) | binding signal (SPDEF) | binding signal (ETV7) | binding signal (ELF5) | binding signal (ETV3) | binding signal (ETV6)
1 | GTAATA | 1.12 fold enrichment (6-mer frequency, TF over GST control) | 1.16 fold enrichment (6-mer frequency, TF over GST control) | 1.11 fold enrichment (6-mer frequency, TF over GST control) | 1.16 fold enrichment (6-mer frequency, TF over GST control) | 1.29 fold enrichment (6-mer frequency, TF over GST control) | 1.2 fold enrichment (6-mer frequency, TF over GST control) | 1.06 fold enrichment (6-mer frequency, TF over GST control) | 1.16 fold enrichment (6-mer frequency, TF over GST control)
2 | AACCTT | 1.39 fold enrichment (6-mer frequency, TF over GST control) | 1.27 fold enrichment (6-mer frequency, TF over GST control) | 1.38 fold enrichment (6-mer frequency, TF over GST control) | 1.29 fold enrichment (6-mer frequency, TF over GST control) | 1.29 fold enrichment (6-mer frequency, TF over GST control) | 1.33 fold enrichment (6-mer frequency, TF over GST control) | 1.28 fold enrichment (6-mer frequency, TF over GST control) | 1.27 fold enrichment (6-mer frequency, TF over GST control)
3 | TCAACT | 1.31 fold enrichment (6-mer frequency, TF over GST control) | 1.32 fold enrichment (6-mer frequency, TF over GST control) | 1.34 fold enrichment (6-mer frequency, TF over GST control) | 1.27 fold enrichment (6-mer frequency, TF over GST control) | 1.12 fold enrichment (6-mer frequency, TF over GST control) | 1.24 fold enrichment (6-mer frequency, TF over GST control) | 1.31 fold enrichment (6-mer frequency, TF over GST control) | 1.33 fold enrichment (6-mer frequency, TF over GST control)
4 | TTGTGT | 1.4 fold enrichment (6-mer frequency, TF over GST control) | 1.15 fold enrichment (6-mer frequency, TF over GST control) | 1.16 fold enrichment (6-mer frequency, TF over GST control) | 1.26 fold enrichment (6-mer frequency, TF over GST control) | 1.34 fold enrichment (6-mer frequency, TF over GST control) | 1.16 fold enrichment (6-mer frequency, TF over GST control) | 1.27 fold enrichment (6-mer frequency, TF over GST control) | 1.19 fold enrichment (6-mer frequency, TF over GST control)
5 | ATTTGA | 1.14 fold enrichment (6-mer frequency, TF over GST control) | 1.25 fold enrichment (6-mer frequency, TF over GST control) | 1.2 fold enrichment (6-mer frequency, TF over GST control) | 1.19 fold enrichment (6-mer frequency, TF over GST control) | 1.28 fold enrichment (6-mer frequency, TF over GST control) | 1.12 fold enrichment (6-mer frequency, TF over GST control) | 1.21 fold enrichment (6-mer frequency, TF over GST control) | 1.16 fold enrichment (6-mer frequency, TF over GST control)
6 | AACCTA | 1.03 fold enrichment (6-mer frequency, TF over GST control) | 1.05 fold enrichment (6-mer frequency, TF over GST control) | 1.11 fold enrichment (6-mer frequency, TF over GST control) | 1.08 fold enrichment (6-mer frequency, TF over GST control) | 1.03 fold enrichment (6-mer frequency, TF over GST control) | 1.07 fold enrichment (6-mer frequency, TF over GST control) | 1.07 fold enrichment (6-mer frequency, TF over GST control) | 1.1 fold enrichment (6-mer frequency, TF over GST control)
7 | ATTCCT | 1.2 fold enrichment (6-mer frequency, TF over GST control) | 1.32 fold enrichment (6-mer frequency, TF over GST control) | 1.39 fold enrichment (6-mer frequency, TF over GST control) | 1.32 fold enrichment (6-mer frequency, TF over GST control) | 1.39 fold enrichment (6-mer frequency, TF over GST control) | 1.68 fold enrichment (6-mer frequency, TF over GST control) | 1.47 fold enrichment (6-mer frequency, TF over GST control) | 1.35 fold enrichment (6-mer frequency, TF over GST control)
